# Compounds with a hit are over-represented: about 3.3% of the library has one in this group of screens.
# INS-1E GSIS act: GLuc luminescence reporter in INS-1E cells, primary screen for activators of glucose-dependent secretion of insulin; actives 0.61% (n = 370,000); INS-1E GLuc reporter insulin secretion, 2-3 h; activation, % at 16.6 µM;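 active = lowest replicate activation of at least 40%, so every replicate reaches that level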;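 note: 0% = median of neutral control wells and 100% = median of IBMX positive control wells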
# Casp6 inh: human caspase-6 inhibitors, primary screen, biochemical, VEID-R110 fluorescence, single point, set 2. P55212. purified caspase-6, Z-VEID-R110 cleavage fluorescence. inhibition, % at 12.5 µM. actives 0.53% (n = 350,000). AID 686996, 2013;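 active = mean inhibition across replicates at least about 35%, with every replicate also reaching that limit, limit read from the data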;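 note: 0% = median of neutral control wells and 100% = no fluorescence left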
# Target sequence (P55212 24-179 limits assumed): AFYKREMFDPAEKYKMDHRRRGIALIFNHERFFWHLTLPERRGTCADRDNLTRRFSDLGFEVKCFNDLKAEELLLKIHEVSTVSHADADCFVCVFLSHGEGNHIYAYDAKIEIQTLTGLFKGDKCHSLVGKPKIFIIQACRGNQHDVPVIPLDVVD
# Target sequence (P55212 194-293 limits assumed): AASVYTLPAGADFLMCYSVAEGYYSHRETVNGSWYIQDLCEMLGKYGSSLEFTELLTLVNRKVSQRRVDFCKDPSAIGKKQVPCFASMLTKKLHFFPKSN
# ERAP1 inh: human ERAP1 aminopeptidase inhibitors, primary screen, biochemical, single point, plate reader. inhibition, % at 10.7 µM. actives 0.15% (n = 340,000). Endoplasmic reticulum aminopeptidase 1 (Homo sapiens), Q9NZ08. recombinant ERAP1, Leu-AMC fluorescence, 60 min;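 active = mean replicate inhibition of at least 30%, or all replicates individually reaching that 30% level; inactive = mean below 30% and not every replicate reaching it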;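 note: 0% = neutral control wells and 100% = L-leucinethiol positive control wells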
# SIRT5 inh: SIRT5 desuccinylase inhibitors, primary screen, biochemical, fluorescence imaging, single point, set 5; actives 1.1% (n = 330,000); inhibition, % at 15 µM; NAD-dependent protein deacylase sirtuin-5, mitochondrial (Homo sapiens), Q9NXA8; Purified SirT5, succinyl-peptide AMC, trypsin-coupled fluorescence; AID 652115, 2013; in the data active = inhibition above about 15%
# FGF22 binding: binders of human FGF22 protein, primary screen, FGF22 synaptogenesis inhibitor project, biophysical, thermal shift, single point; AID 651658, 2012; actives 1.5% (n = 340,000); recombinant FGF22 thermal shift, SYPRO orange fluorescence; percent of sucrose octasulfate shift, DMSO zero; Fibroblast growth factor 22 (Homo sapiens), Q9HCT0; activity (Tm shift, normalised), % at 9.99 µM;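 active = mean Tm shift, scaled 0 neutral to 100 positive control, at about 1.3% or above, every replicate too, limit read from the data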
# Target sequence (Q9HCT0 whole entry, looked up): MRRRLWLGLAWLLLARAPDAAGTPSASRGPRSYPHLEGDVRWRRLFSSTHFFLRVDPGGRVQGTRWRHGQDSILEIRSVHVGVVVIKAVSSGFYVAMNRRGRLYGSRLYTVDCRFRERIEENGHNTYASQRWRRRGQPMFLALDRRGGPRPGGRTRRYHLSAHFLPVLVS
# * marks the source's active call; other numbers are inactive results; / = no result shown.
SMILES,INS-1E GSIS act,Casp6 inh,ERAP1 inh,SIRT5 inh,FGF22 binding
C[C@@H]1CN([C@@H](C)CO)C(=O)c2cc(NC(=O)CCC(F)(F)F)ccc2O[C@@H]1CN(C)CC1CC1,15,1,-1,-3,0
CCN(CC)S(=O)(=O)c1cccc(C(=O)c2c(C)cc3ccccn23)c1,-3,-1,-5,-2,43*
C/C=C/c1ccc([C@H]2[C@@H](CO)N(C(C)=O)C23CN(C(=O)c2ccncc2)C3)cc1,3,0,-1,2,0
COC(=O)COc1cc(OCC(=O)OC)c2c(-c3ccccc3)cc(=O)oc2c1,64*,0,0,-6,0
Cc1ccc2nc(SCC(=O)NCc3cccs3)c(C#N)cc2c1,54*,/,/,/,/
CC(C)C(=O)Nc1ccc2c(c1)C(=O)N(C)[C@H]1CC[C@H](CC(=O)NCC3CC3)O[C@@H]1CO2,1,3,-1,-6,-1
O=Cc1cn(CC(O)CN2CCCCC2)c2ccccc12 (centres undefined),7,-3,0,0,0
Cc1c(Br)c(=O)oc2c(Br)c(O)ccc12,14,1,-2,-1,0
COc1ccc(/C=N/NC(=O)CCSc2nc3ccccc3s2)cc1OC,54*,4,-5,-3,42
C[C@H](CO)N1C[C@H](C)[C@@H](CN(C)Cc2ccncc2)Oc2ccc(NS(=O)(=O)c3cn(C)cn3)cc2CC1=O,0,-2,-11,-2,0
CC(C)(C)c1ccc(S(=O)(=O)/N=C2\C=C(NS(=O)(=O)c3ccccc3)C(=O)c3ccccc32)cc1,-24,50*,3,10,0
CCOc1ccc(-c2nnc3ccc(SCC(=O)Nc4nc5ccc(C)cc5s4)nn23)cc1,-3,0,0,2,-1
O=C(C[C@@H]1CC[C@@H](NC(=O)CCN2CCCCC2)[C@@H](CO)O1)Nc1nccs1,9,-1,3,0,0
CCN(CC)CCCN=C1N[C@@H](c2ccccc2)C(C(=O)OC)=C(C)N1CC,17,-47,63*,-2,0
C[C@@H]1CN([C@@H](C)CO)S(=O)(=O)c2ccc(C3=CCCCC3)cc2O[C@H]1CN(C)S(=O)(=O)c1ccc(F)cc1,0,-1,0,26*,0
Cc1ccc(S(=O)(=O)Nc2ccc3c(c2)C(=O)N([C@@H](C)CO)C[C@H](C)[C@@H](CN(C)S(=O)(=O)c2ccc(Cl)cc2)OCCCC[C@@H](C)O3)cc1,9,/,/,/,28*
CN(Cc1ccccc1)C(=S)NC(=O)c1ccc(-c2ccccc2)cc1,40*,/,/,/,/
CC1(C)OC(=O)C(=Cc2ccc(-c3ccc(S(N)(=O)=O)cc3)o2)C(=O)O1,-1,53*,4,3,0
COCCn1c(SCC(=O)c2ccccc2)nc2c(c1=O)SCC2,5,-2,0,-2,43*
C/C=C/c1ccc2c(c1)O[C@H](CN(C)Cc1cccc(F)c1)[C@H](C)CN([C@@H](C)CO)S2(=O)=O,20,1,4,19*,0
FC(F)Oc1ccc(C2=Nn3c(nnc3-c3ccccc3Cl)SC2)cc1OCC1CC1,10,-1,2,/,0
Cc1cccc(N(CC(=O)N2CCN(C)CC2)S(=O)(=O)c2ccccc2)c1,-10,-1,1,-3,0
Cc1cc(-c2ccc(/C=N/n3cnnc3)o2)ccc1Cl,-4,-4,12,3,0
COc1ccc(S(=O)(=O)N2CCCCN3[C@H](CO)[C@@H](c4ccc(C#CC(C)C)cc4)[C@@H]3C2)cc1,-1,-2,1,12,0
C[C@@H]1CN([C@@H](C)CO)C(=O)c2cccc(NC(=O)c3nc4ccccc4s3)c2O[C@H]1CN(C)S(=O)(=O)c1ccccc1,10,-1,0,2,0
SMILES,INS-1E GSIS act,Casp6 inh,ERAP1 inh,SIRT5 inh,FGF22 binding
O=S(=O)(c1ccc(S(=O)(=O)N2CCOCC2)cc1)N1CCCC1,8,0,2,6,43*
Cc1noc(C)c1NC(=O)Nc1ccc2c(c1)C(=O)N([C@H](C)CO)C[C@@H](C)[C@@H](CN(C)S(=O)(=O)c1cn(C)cn1)OCCCC[C@H](C)O2,-1,1,8,0,1
O=C(N[C@H]1CC[C@@H](CCNC(=O)C2CCCCC2)O[C@@H]1CO)c1ccncc1,3,0,-1,-1,0
COCCCN=C1NN=C(c2cc(C)n(-c3ccccc3)c2C)CS1,10,-5,-2,1,0
C[C@@H]1CN([C@@H](C)CO)C(=O)c2cc(NC(=O)C3CCCCC3)ccc2O[C@H]1CN(C)C(=O)Nc1ccccc1,1,0,3,0,0
O=C(NC1CCCCCC1)C1CCCN(c2ncccn2)C1 (centres undefined),65*,8,-2,-2,0
CCCN1C[C@H](C)[C@H](OC)CN(C)C(=O)c2ccc(NC(=O)c3ccccc3)cc2OC[C@H]1C,-1,/,2,-8,0
O=C(Cn1cnc2ccccc21)N/N=C/c1cccnc1,13,-2,4,9,43*
CCn1cc(CN2CCN(Cc3cccc(OC)c3)C(CCO)C2)c(C)n1 (centres undefined),-6,-2,-1,0,43*

# Screens: PubChem, Broad Institute
